DRD3 antagonist: D3 dopamine receptor (human) antagonism | P35462 | D3R cells, DiscoveRx beta-arrestin luminescence, antagonist mode; hits give low values | max response, negative = inhibition, % | hit rate 2.5% among 360,000 | AID 652054; in the data active means max response below about -50%; inconclusive means no clear call, values can overlap the other calls; further: on the % scale 0 is the no-effect control and ±100 the full control effect
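Cells plated overnight at 1500 cells/well, then exposed to library compounds with dopamine controls for 90 minutes at 37 degrees C. DiscoveRx reagent added for 30–60 minutes at room temperature; luminescence read, quantitative HTS format.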
RGS4 inh: inhibitors of human regulator of G protein signaling 4. P49798. Transcreener GDP fluorescence polarization, RGS4-accelerated GTP hydrolysis. Potency, µM (highest dose often 114 µM), for inactives: top-dose activity change, negative = inhibition, actives largely listed as inhibitors. hit rate 0.039% among 390,000; active means well fitted inhibition curve with a large enough effect; inconclusive means small, poorly fitted or top-dose-only effect; inactive means no such curve, though single readings can be large or run the other way; further: potency means the concentration at half of the fitted maximal effect; on the % scale 0 is the no-effect control and ±100 the full control effect; nearly all actives have a fitted effect of over 75% in size
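MLSMR compounds (23 nl, pin-transferred) preincubated 10 min at room temperature with a 500nM (2x) first reagent, then RGS4 at 900nM (2x) plus Transcreener GDP mix added; fluorescence polarization (620/688 nm) read before and after 90 min at 30 °C.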
D3 ag: activates the human D3 dopamine receptor; P35462; D3R DiscoveRx beta-arrestin cells, luminescence, 90 min; max activation, %; hit rate 0.58% among 410,000; in the data active means max activation above about 30%; further: 0% is about no effect
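Agonist mode: compounds and dopamine controls were applied to plated cells for 90 min at 37 degrees C after an overnight attachment at 1500 cells/well. Luminescent read-out followed 30 - 60 minutes at room temperature with DiscoveRx detection reagent.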
Akt phos inh: inhibitors of Akt phosphorylation; Neuro2A IGF-stimulated pAkt S473 HTRF, 20 min; hits give low values; activity change, % for hits at 50 µM; hit rate 0.32% among 360,000; AID 651550; in the data active means activity change below about -80%; inconclusive means mostly about -51% to -80%; further: on the % scale 0 is the no-effect control and ±100 the full control effect
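Neuro2A cells (4,500/well, DMEM with 0.5% FBS) were treated with compound at a single 50 µM final concentration, stimulated with 6 nM IGF for 20 min at 37 °C, and lysed. Phospho-Akt Ser473 was read by HTRF as 665/615 ratio ×10^4.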
PI4K2A block: blocks human PI4K2A kinase activity | Q9BTU6 | purified PI4K2A, ADP-Glo luminescence, 1 h; hits give low values | activity change, negative = inhibition, % at 76.9 µM | hit rate 0.13% among 420,000; in the data active means activity change below about -50%; inconclusive means mostly about -30% to -49%;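 further: -100% = wells without enzyme as full effect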
Target sequence (Q9BTU6 whole entry, looked up): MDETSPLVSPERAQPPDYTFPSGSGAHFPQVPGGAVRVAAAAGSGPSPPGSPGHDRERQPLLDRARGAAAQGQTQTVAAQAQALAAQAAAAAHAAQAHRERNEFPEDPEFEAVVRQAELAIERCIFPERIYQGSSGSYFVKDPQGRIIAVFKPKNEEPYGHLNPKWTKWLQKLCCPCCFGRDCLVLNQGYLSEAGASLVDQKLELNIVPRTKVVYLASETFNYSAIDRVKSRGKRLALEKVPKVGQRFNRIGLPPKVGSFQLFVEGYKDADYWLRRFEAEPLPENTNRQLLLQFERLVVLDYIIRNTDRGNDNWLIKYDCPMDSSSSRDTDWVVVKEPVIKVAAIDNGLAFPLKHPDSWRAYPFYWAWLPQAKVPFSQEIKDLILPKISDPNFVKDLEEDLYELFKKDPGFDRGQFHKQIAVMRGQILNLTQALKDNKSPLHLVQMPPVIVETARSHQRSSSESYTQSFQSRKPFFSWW
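ADP-Glo luminescence measured ADP generated by PI4K2A enzyme (4 ug/mL before mixing) with 1.2 mM PI substrate (pre-mix) and 300 microM ATP (pre-mix). Tris pH7.5 buffer with MgCl2, Triton X-100; 1 h reaction at ambient temperature.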
LDHA block: inhibitors of human lactate dehydrogenase A | P00338 | purified LDHA, NADH/diaphorase-resazurin fluorescence; hits give low values | activity change, % (values are at about 110 or 230 µM) | hit rate 0.15% among 480,000; in the data active means activity change below about -30%; inconclusive means mostly about -25% to -30%;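 further: plate controls were DMSO wells for no effect and wells without enzyme for full effect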
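Human LDH5 (2 nM) was incubated with 0.06 mM NADH and 0.2 mM pyruvate for 5 min at room temperature in Tris pH 7.4. Remaining NADH was coupled through diaphorase/resazurin, and resorufin fluorescence was read at 0 and 20 min.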
Active calls of the source: *; i = inactive; u = inconclusive; x = no result shown; [ ] = another dose, or the depositor's remark. Compounds with a hit are over-represented: about 2.8% of the library has one in this group of screens.

SMILES | DRD3 antagonist | RGS4 inh | D3 ag | Akt phos inh | PI4K2A block | LDHA block
CS(=O)(=O)c1ccc(-n2nnc3ccccc32)c([N+](=O)[O-])c1 | u | 5% | -11 | i | -9 | 3
c1ccc(CN2CCN(CCOCCOc3cccc4ccccc34)CC2)cc1 | u | 16% | -15 | i | 1 | -23
O=C(CCCN1CCN(c2ccccc2)CC1)c1ccc(F)cc1 | -102* | x | 2 | i | -4 | 2
S=C(NCCCN1CCOCC1)N(Cc1ccccc1)Cc1ccccc1 | -93* | -8% | -2 | i | 7 | -3
CC1=C(C(=O)Nc2ccccc2)C(c2cccc(Cl)c2)N2C(=O)CSC2=N1 (centres undefined) | x | x | x | x | x | -5
O=C(NCc1ccccc1CN1CCCC1)c1cccc(S(=O)(=O)N2CCCC2)c1 | -16 | 4% | -6 | i | 1 | -11
COCCCNc1ncnc2c1sc1nc(-c3ccco3)c3c(c12)CC(C)(C)OC3 | 12 | u | 60* | i | -4 | 11
CCOc1ccc(N/C(C)=C\C(=O)c2ccc3c(c2)OCCO3)cc1 | 8 | 26% | 2 | i | 1 | -12
O=C(OCc1ccccc1)N1CCC2CC1c1cc(-c3cc4ccccc4o3)ccc12 (centres undefined) | 9 | x | -3 | i | -4 | -33*
COc1ccc(C(CNC(=O)c2cccc(S(=O)(=O)Nc3ccccc3OC)c2)N2CCCC2)cc1 (centres undefined) | -65* | 20% | -31 | i | 2 | -10
COc1ccc(CCNc2ccc(C(CC(N)=O)NC(=O)Cc3ccc(Br)cc3)cc2[N+](=O)[O-])cc1 (centres undefined) | 0 | 5% | -9 | i | -5 | -13
c1ccc(-c2cnc(SCCN3CCOCC3)n2CC2CCCO2)cc1 (centres undefined) | -57* | 19% | -2 | i | -3 | -32*
Cc1ccc(C(=O)N2CC=C(c3c[nH]c4ccccc34)CC2)cc1 | x | x | x | x | x | 6
NC(=O)c1ccc(NC(=O)CCC2CCCC2)cc1Cl | x | x | x | x | x | -6
O=C(NCCNCc1ccc(F)cc1)c1ccco1 | -66* | -15% | -6 | i | 0 | -8
COc1ccc(S(N)(=O)=O)cc1C(=O)NCCCN1CCN(c2cccc(Cl)c2)CC1 | -50* | -21% | 5 | i | 4 | 1
CC(C)NC(=O)c1ccc(I)cc1 | x | x | x | x | x | -22
Cc1cn([C@H]2C[C@H](O)[C@@H](CNCc3ccc(-c4cc(Cl)ccc4C(F)(F)F)o3)O2)c(=O)[nH]c1=O | -75* | x | -17 | i | -1 | 0
Clc1ccccc1-c1ccc(CN2CCN(c3ccccc3)CC2)o1 | -67* | -4% | 2 | i | 12 | -1
COC(=O)C1=C(C)N(Cc2ccccc2)C(=NCC(C)C)N[C@H]1c1ccccc1 | -3 | -9% | 8 | i | -1 | -6
COc1ccc(C(NC(=O)C2CCN(CCOc3ccccc3)CC2)c2ccccn2)cc1 (centres undefined) | u | x | 4 | i | -2 | -6
CS(=O)(=O)c1ccc(C(=O)OCc2nnc(-c3ccc(Cl)cc3)o2)cc1[N+](=O)[O-] | -55* | -39% | -12 | i | 4 | -7
Oc1c(Cl)cc(Cl)c2cccnc12 | -61* | -24% | -8 | i | -7 | 6
CC1CCCN(CCC(=O)c2ccc(Br)cc2)C1 (centres undefined) | -1 | u | -15 | i | 49 | -9
CC(=O)c1cccc(NC(=O)c2ccc3c(=O)n(-c4ccccc4F)cnc3c2)c1 | x | x | x | x | x | -2
CSCCC(NS(=O)(=O)c1ccccc1)C(=O)OCc1cc(=O)oc2cc(O)ccc12 (centres undefined) | -52* | -2% | -1 | i | -7 | 4
C#CC(C)(CC)NC(=O)c1ccc(OC)c(OC)c1 (centres undefined) | x | x | x | x | x | 1
Cc1nnc(SCC(=O)Nc2nncs2)n1C(C)C | x | x | x | x | x | 0
Cc1oc(-c2nc3ccccc3n2C)cc1C(=O)c1ccccc1 | -60* | u | 3 | i | -19 | 11

Assay outcomes (PubChem)
